High-throughput results as filed in PubChem BioAssay.
CHT allo act = allosteric activators of human choline transporter CHT; Q9GZV3; CHT-expressing cells, membrane potential dye, choline EC20; active compounds read high; LV-AA mutant CHT in HEK293 cells; B-score at 10 µM; 310,000 tested, 0.49% active;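 active = initial fluorescence not abnormally high and integrated response B-score, plate-corrected, over 3 SD above library mean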
TMEM16A act = activates or potentiates the mouse TMEM16A chloride channel; Q8BHY3; HEK293 TMEM16A/YFP-H148Q/I152L, iodide quench fluorescence; active compounds read low; B-score at 10 µM; 340,000 tested, 0.3% active;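 active = fluorescence-ratio B-score plate-corrected deviation score at least 3 library SD below zero, with starting fluorescence score within 5 deviations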;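 note: channel opened by trigger with iodide after compound preincubation; score built on the fluorescence ratio of max minus min over baseline; more negative score means more quench and so TMEM16A activation or potentiation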
Kir21 block = blocks the mouse Kir2.1 inward-rectifier potassium channel | B-score at 10 µM | 310,000 tested, 0.85% active | P35561 | HEK293-Kir2.1, FluxOR thallium flux fluorescence; active compounds read low;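 active = fluorescence ratio B-score at or below minus 3 SD of library scores, with starting-brightness B-score within 2 SD, cut at about -4.2 in these data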;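 note: channel flux triggered by added potassium and thallium sulfate stimulus; B-score of peak minus minimum fluorescence over baseline after thallium stimulus; more negative B-score means stronger Kir2.1 block with less thallium influx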
Target sequence (P35561 whole entry, looked up): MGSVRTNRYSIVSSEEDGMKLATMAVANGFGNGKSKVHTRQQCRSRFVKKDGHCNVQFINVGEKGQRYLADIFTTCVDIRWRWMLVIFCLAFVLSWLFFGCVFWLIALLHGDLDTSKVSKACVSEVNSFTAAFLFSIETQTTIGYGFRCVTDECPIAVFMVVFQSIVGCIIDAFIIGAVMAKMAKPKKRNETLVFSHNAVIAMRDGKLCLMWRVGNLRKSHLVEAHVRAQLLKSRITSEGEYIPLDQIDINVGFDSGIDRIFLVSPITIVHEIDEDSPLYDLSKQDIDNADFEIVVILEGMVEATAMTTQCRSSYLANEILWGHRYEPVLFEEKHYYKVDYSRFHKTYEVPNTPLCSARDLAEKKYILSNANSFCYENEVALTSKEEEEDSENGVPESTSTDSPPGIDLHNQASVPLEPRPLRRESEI
GPR7 antag = human neuropeptides B/W receptor 1 antagonism; GPR7-expressing cells, fluorescence antagonist assay; inhibition, % at 4.4 µM; 290,000 tested, 1.1% active; AID 1861; in the data active = inhibition above about 16%, passing the limit was not always enough;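 note: cells stimulated with the agonist NPW; 0% = agonist with vehicle and 100% = vehicle without agonist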
ANO1 block = blocks the mouse calcium-activated chloride channel TMEM16A. Q8BHY3. HEK293 TMEM16A/YFP iodide influx fluorescence, ionomycin. normalized B-score (activity score, 25-100; higher = stronger inhibition) at 10 µM. 310,000 tested, 1.2% active. AID 588511;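 active = ratio plate-corrected score three or more library SD toward inhibition, starting fluorescence score within five deviations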;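 note: score derived from kinetic fluorescence span divided by baseline fluorescence per well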
CHT block = inhibits the human high affinity choline transporter; AID 488975; CHT-expressing cells, membrane potential dye, choline response; active compounds read low; Q9GZV3; B-score at 10 µM; 310,000 tested, 0.86% active;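 active = B-score over 3 SD under the library average, and starting fluorescence ratio not unusually high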;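 note: choline stimulus applied at its EC90 after an EC20 pre-addition; B-score computed on integrated fluorescence ratio after choline addition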
TMEM16A reconf = reconfirmed blocker of mouse TMEM16A calcium-activated chloride channel | shares compounds with ANO1 block | HEK293 TMEM16A/YFP-H148Q, iodide quench fluorescence; ionomycin added to raise cell calcium | inhibition, % at 10 µM | 2,300 tested, 39% active;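 active = mean duplicate percent inhibition, scaled so buffer wells are 0 and the reference blocker 100, over three buffer SD above buffer mean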
TMEM16A Ca cntr = counter-screen for TMEM16A inhibitors: effect on calcium mobilization. calcium response (% of ionomycin), % at 10 µM. shares compounds with ANO1 block. TMEM16A/YFP HEK293, Fluo4 calcium mobilization. AID 652231. 2,300 tested, 2% active;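 active = duplicate-averaged calcium signal over 20% of the ionomycin maximum, relative to buffer baseline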;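 note: each well's signal is peak minus trough fluorescence divided by its pre-addition baseline; 0% = buffer wells and 100% = ionomycin wells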
YFP-HEK293 quench = parental YFP-HEK293 iodide quench counter-screen activity; shares compounds with ANO1 block; AID 652233; YFP ratio F(max-min)/F0 at 10 µM; 2,300 tested, under 10 active; ionomycin;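 active = yellow fluorescent protein signal ratio exceeding the buffer control mean by over 5 SD of those controls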;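 note: ratio is mean of duplicate wells from kinetic YFP trace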
ClC-1 inh = rat ClC-1 inhibition, TMEM16A specificity screen; shares compounds with ANO1 block; CHO ClC-1-YFP, iodide influx fluorescence quench; iodide control reads 0, buffer control 100; ratio percent, % at 10 µM; 2,300 tested, under 10 active; AID 652236;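 active = duplicate-mean ratio percent above the mean of iodide-only control wells, which defines zero, plus 5 of their SD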;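 note: higher percent means stronger block of ClC-1 iodide influx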
An asterisk follows results filed as active. The list is not random: actives were taken first. Their share in the collection is about 3.7%.

Results for O=C(O)C(c1ccccc1)C(O)c1ccc2c(c1)OCO2 (stereo unspecified) ?
TMEM16A act: inactive

What do the screens show for `O=C(N/N=C/C=C\c1ccccc1[N+](=O)[O-])c1ccncc1`?
CHT allo act: inactive; TMEM16A act: inactive; Kir21 block: 0.39; GPR7 antag: 6; ANO1 block: inactive; CHT block: inactive

How did O=C(NNC(=O)c1cc(-c2cccnc2)nc2ccccc12)Nc1ccc(Cl)cc1 do in these assays?
CHT allo act: inactive; TMEM16A act: inactive; Kir21 block: -0.85; GPR7 antag: -9; ANO1 block: inactive; CHT block: inactive

How did Cc1nnc2ccc(N3CCCC3)nn12 do in these assays?
CHT allo act: inactive; TMEM16A act: inactive; Kir21 block: 0.84; GPR7 antag: 1; ANO1 block: 25*; CHT block: inactive; TMEM16A reconf: inactive; TMEM16A Ca cntr: inactive; YFP-HEK293 quench: -0.94; ClC-1 inh: -19

Results for O=C(O)CN(c1ccccc1F)S(=O)(=O)c1ccccc1 ?
CHT allo act: inactive; TMEM16A act: inactive; Kir21 block: 2.3; GPR7 antag: 5; ANO1 block: inactive; CHT block: inactive; TMEM16A reconf: inactive; TMEM16A Ca cntr: inactive; YFP-HEK293 quench: -1; ClC-1 inh: -8

Results for O=C1N=C(N2CCOCC2)S/C1=C\c1ccccc1OS(=O)(=O)c1ccccc1 ?
CHT allo act: inactive; TMEM16A act: inactive; Kir21 block: 2.3; GPR7 antag: -6; ANO1 block: inactive; CHT block: inactive

Results for COc1ccc(CNC(=O)c2csc(Cc3ccc(Cl)cc3)n2)cc1 ?
CHT allo act: inactive; TMEM16A act: inactive; Kir21 block: -9*; GPR7 antag: 21; ANO1 block: 100*; CHT block: inactive; TMEM16A reconf: inactive; TMEM16A Ca cntr: inactive; YFP-HEK293 quench: -1.2; ClC-1 inh: -10

How did O=C(NCCc1ccc(Cl)cc1)C1CCN(c2cnccn2)CC1 do in these assays?
CHT allo act: inactive; TMEM16A act: inactive; Kir21 block: -1.5; GPR7 antag: -6; ANO1 block: 100*; CHT block: inactive; TMEM16A reconf: inactive; TMEM16A Ca cntr: inactive; YFP-HEK293 quench: -0.99; ClC-1 inh: -15

How did CC(=O)Nc1ccc(C(=O)Nc2cccc(S(=O)(=O)N(C)c3ccccc3)c2)cc1 do in these assays?
TMEM16A act: inactive

Results for COc1ccc2[nH]cc(CCNS(=O)(=O)c3ccc(F)cc3)c2c1 ?
CHT allo act: inactive; TMEM16A act: inactive; Kir21 block: -0.19; GPR7 antag: 18; ANO1 block: 25*; CHT block: inactive; TMEM16A reconf: inactive; TMEM16A Ca cntr: inactive; YFP-HEK293 quench: -1; ClC-1 inh: -8

How did CCOC(=O)Cc1ccc(NC(=O)c2ccc(C(C)(C)C)cc2)cc1 do in these assays?
CHT allo act: inactive; TMEM16A act: inactive; Kir21 block: 0.72; GPR7 antag: -11; ANO1 block: 100*; CHT block: inactive; TMEM16A reconf: 32%*; TMEM16A Ca cntr: inactive; YFP-HEK293 quench: -0.91; ClC-1 inh: 4

What do the screens show for `Oc1ccc2nnc3c(Br)cnn3c2c1`?
CHT allo act: inactive; TMEM16A act: inactive; Kir21 block: -16; GPR7 antag: 2; ANO1 block: inactive; CHT block: inactive; TMEM16A reconf: inactive; TMEM16A Ca cntr: inactive; YFP-HEK293 quench: -0.94; ClC-1 inh: -6

How did CCN(CC)S(=O)(=O)c1cccc(-c2nnc(SCC(N)=O)n2C)c1 do in these assays?
CHT allo act: inactive; TMEM16A act: inactive; Kir21 block: -0.49; GPR7 antag: 0; ANO1 block: inactive; CHT block: inactive

Results for Cc1nnsc1C(=O)NC1CCCc2c1cnn2-c1ccccc1F (stereo unspecified) ?
CHT allo act: inactive; TMEM16A act: inactive; Kir21 block: 0.29; GPR7 antag: -5; ANO1 block: 100*; CHT block: inactive; TMEM16A reconf: inactive; TMEM16A Ca cntr: inactive; YFP-HEK293 quench: -1.3; ClC-1 inh: -6

How did Cc1cccc(NC(=S)NCC(c2cccnc2)N(C)C)c1 (stereo unspecified) do in these assays?
CHT allo act: inactive; TMEM16A act: inactive; Kir21 block: 0.02; GPR7 antag: 0; ANO1 block: inactive; CHT block: inactive

How did O=C(CCNC(=O)c1ccccc1Cl)Nc1cccc(S(=O)(=O)N2CCCC2)c1 do in these assays?
TMEM16A act: inactive

How did COc1ccc2c(c1)c(C(=O)CN1CCN(c3ccccc3)CC1)c(C)n2C do in these assays?
CHT allo act: inactive; Kir21 block: -0.32; GPR7 antag: 9; ANO1 block: inactive; CHT block: inactive

How did CN(CC(CC(=O)Nc1nncs1)c1ccccc1)S(=O)(=O)c1ccc(Br)cc1 (stereo unspecified) do in these assays?
CHT allo act: inactive; TMEM16A act: inactive; Kir21 block: -2.8; GPR7 antag: 0; ANO1 block: 100*; CHT block: inactive; TMEM16A reconf: inactive; TMEM16A Ca cntr: inactive; YFP-HEK293 quench: -0.96; ClC-1 inh: -12

Results for Fc1ccc(NC(=S)Nc2ccccc2OC(F)F)cc1Cl ?
CHT allo act: inactive; TMEM16A act: inactive; Kir21 block: -1.7; GPR7 antag: -1; ANO1 block: 100*; CHT block: inactive; TMEM16A reconf: 63%*; TMEM16A Ca cntr: inactive; YFP-HEK293 quench: -1.4; ClC-1 inh: -30
